About 83,000 compounds went through this panel and 20% of them were active in at least one assay; those are over-represented in the sample as a whole.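 For each line, cells grew in 96-well plates with the test compound present at a single concentration for 48 hours.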 Unmarked numbers belong to inactive results. Calls of active or inactive are those of the source. The calls were made as follows: active = growth percent below 10; inactive = the rest.

For this assay, the system named is A549/ATCC NSCLC. The experiment in a line: NCI-60 one-dose screen, 48 h (100 = growth as untreated, 0 = no growth, -100 = all killed). Conditions: 10 µM unless noted.
As to `COC(=O)C[C@](O)(CCCC(C)(C)O)C(=O)O[C@H]1C(OC)=C[C@@]23CCCN2CCc2cc4c(cc2[C@@H]13)OCO4`, the growth is -18.5% (active).

For `COc1cc(/C=C2\C(=N)N=C(SCc3nc4ccccc4[nH]3)NC2=O)ccc1O`, the growth is 110%.

Take `N/C(=N\N=C\c1ccc([N+](=O)[O-])cc1)c1c(N)nc(=S)[nH]c1-c1ccc(Cl)cc1Cl`: the growth was 101%.

As for `CC1(c2cc3cc(Cl)ccc3oc2=O)NC(=O)c2c(/C=C/C(=O)OC3CC4CCC3(C)C4(C)C)cccc2N1` (stereo not given), the growth is 41.7%.

As to `O=C(N=Nc1c(O)[nH]c2ccc(Cl)cc12)c1ccc2nc(-c3ccccc3)[nH]c2c1`, the growth was 94.3%.

As for `O=C(O)c1cccc(-c2ccc(/C=N/NC(=O)c3[nH]c4ccc(Br)cc4c3-c3ccccc3)o2)c1`, the growth is 100%.

With `CC1(C)CC[C@]2(C(=O)Nc3ccccc3)CC[C@]3(C)C(=CCC4[C@@]5(C)C[C@@H](O)[C@H](O)[C@@](C)(CO)C5CC[C@]43C)C2C1` (stereo not given in full), the growth is 39.2%.

Take `O=c1[nH]c2ccccc2cc1CSc1cccc(Nc2nccc(-c3ccc4ccccc4c3)n2)c1`: the growth is 83.6%.

Consider `Clc1cccc(N/N=C/c2c[nH]c3ccc(Br)cc23)n1`, for which the growth is 30.2%.

`CSc1ccc(NC(=O)c2ccc3nnn(/C(C#N)=C/c4ccccn4)c3c2)cc1`: the growth was -52.5% (active).

Turning to `Cc1c(C(=O)NNC(=O)c2ccc(Cl)cc2)nnn1-c1ccc(Cl)cc1`, the growth was 95.2%.

As for `CN(C)c1nc(NCCNS(=O)(=O)c2ccc(C(=O)/C=C/c3ccc(F)cc3)cc2)nc(Nc2ccc(F)cc2)n1`, the growth was -56.4% (active).

Regarding `CNC(=O)c1cc(Oc2ccc3nc(NC(=O)Nc4cccc(OC(F)(F)F)c4)sc3c2)ccn1`, the growth was 35.2%.

Regarding `CC(C)(C)OC(=O)/C=C/c1cccc2c1C(=O)NC(C)(c1cc3cc(Cl)ccc3oc1=O)N2` (stereo not given), the growth is 27.4%.

As to `Cc1ccc(C2CC(c3ccc(S(=O)(=O)NCCNc4nc(Nc5ccc(F)cc5)nc(N(C)C)n4)cc3)=Nc3c(N)nc(N)nc3N2)cc1` (stereo not given), the growth was 68.4%.

Take `CC1=C(C(=O)OC(C)C)C(c2cccc(O)c2)NC(=S)N1` (stereo not given): the growth was 103%.

As for `C[C@H](Nc1nc(NCCc2ccccc2)nc2ccccc12)c1ccccc1`, the growth was -33.2% (active).

`COc1ccc(-c2c(Nn3cnnn3)no[n+]2[O-])cc1`: the growth was 67.1%.

As to `Cn1cc(NC(=O)c2cc(NC(=O)c3ccc(C#Cc4ccccc4)cc3)cn2C)cc1C(=O)NCCCN1CCOCC1`, the growth is 33.3%.

With `COc1cc(NC(=O)c2cccc(C3CCc4c(cc(OC)c(OC)c4OC)O3)c2)cc(OC)c1OC` (stereo not given), the growth is 19.5%.

Take `COc1ccc(-c2nnc3ccc(N/N=C/c4ccc(C)cc4)nn23)cc1`: the growth is 33.4%.

With `Cc1ccc(-n2c(-c3cc4ccccc4nc3Cl)noc2=O)cc1`, the growth is 85.7%.

For the molecule `CC(=O)Oc1ccccc1C(=O)[Se]CC(=O)Nc1cccc(C(F)(F)F)c1`, the growth is -61.3% (active).

On to `N#Cc1c(-c2ccccc2Cl)cc(-c2ccc3ccccc3c2)[nH]c1=O`, for which the growth was 17.5%.

As to `CCCCNC(=S)Nc1ccc(OCc2nc3ccccc3[nH]2)cc1`, the growth was 49.7%.

Turning to `COc1ccc(-c2nc3cc(C)ccc3n2CC(=O)N=Nc2c(O)[nH]c3ccccc23)cc1`, the growth is -34% (active).

`COc1ccc(-c2nc3ccc(C(=O)NN4C(=O)c5ccc([N+](=O)[O-])cc5C4=O)cc3[nH]2)cc1`: the growth was 93%.

Take `O=c1oc2ccccc2cc1-c1csc(N=Nc2c(O)[nH]c3ccc(Cl)cc23)n1`: the growth was 102%.

Take `CN(C)c1ccnc(CNCCSC2(c3ccccc3)c3ccccc3C=Cc3ccccc32)c1`: the growth is 0.815% (active).

On to `COc1cc2c(c(OC)c1OC)C(=O)CC(c1cccc(NC(=O)c3cc(NC(=O)[C@@H](N)CO)ccc3C)c1)O2` (stereo not given in full), for which the growth is 102%.

With `COc1ccc(C(=O)/C=C/c2c(F)cccc2Cl)cc1S(N)(=O)=O`, the growth is 8.28% (active).

For the molecule `O=C(Nc1cccc(-n2cnc3cc(-c4ccc(O)cc4)ccc32)c1)C1CC1`, the growth is 27.4%.

For `COc1ccc(C2(SCCNCc3cc(N(C)C)ccn3)c3ccccc3C=Cc3ccccc32)cc1`, the growth was 21.3%.

`N/C(=N\c1nc2ccccc2s1)NC(=O)Nc1ccccc1Br`: the growth is -26.2% (active).

On to `COc1ccc(C2=NN(c3ccccc3)C(c3ccc(OC)c(OCc4ccccc4)c3)C2)cc1OC` (stereo not given), for which the growth was 101%.

Values taken from PubChem BioAssay (NCI).
